Test results reported in the supplement of paper PMC10127200.
Counter-ions that a name gives are not always drawn.

How the values were obtained:
Test in all cases: Euclidean distance of Cell Painting phenotypic profile (signed KS, 77 features) to DMSO centroid (dimensionless distance); 5 or 10 uM (library dependent); higher = stronger phenotypic change vs DMSO (phenoactivity)
Conditions in all cases: 48 h
786-O = tested on: 786-O
Procedure, shortened: (§1)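 Library compounds were applied at 10 or 5 uM, depending on the library, with 0.1% DMSO final, for 48 h to five cancer lines and a healthy fibroblast line. After staining, cells were imaged confocally at 20X across 9 fields per well, and Harmony extracted 77 features, each scored as a signed Kolmogorov-Smirnov statistic against vehicle wells on the same plate. Phenoactivity is the Euclidean distance between each profile and the median vehicle profile, with profiles first plate-position corrected, correlation-weighted and averaged over replicates at the top dose.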

A549 = tested on: A549
Procedure, shortened: as §1

DU145 = tested on: DU145
Procedure, shortened: as §1

FB = tested on: FB
Procedure, shortened: as §1

HEPG2 = tested on: HEPG2
Procedure, shortened: as §1

OVCAR4 = tested on: OVCAR4
Procedure, shortened: as §1

Row | Compound | Euclidean distance (786-O) | Euclidean distance (A549) | Euclidean distance (DU145) | Euclidean distance (FB) | Euclidean distance (HEPG2) | Euclidean distance (OVCAR4)
1 | C[C@@H](O)[C@H]1C(=O)N2C(C(=O)O)=C(S[C@@H]3CN[C@H](CNS(N)(=O)=O)C3)[C@H](C)[C@H]12 [Doripenem] | 0.636 | 0.801 | 0.812 | 1.15 | 0.434 | 1.45
2 | CNC(=O)CN(CCN(CCN(CC(=O)[O-])CC(=O)NC)CC(=O)[O-])CC(=O)[O-].O.[Gd+3] [Gadodiamide Hydrate] | 1.58 | 0.803 | 1.3 | 1.38 | 0.469 | 0.986
3 | CCn1cc(-c2ccnc3[nH]c(-c4cccc(CN(C)C)c4)cc23)c(-c2ccc(NC(=O)N(C)C)cc2)n1 | 2.56 | 2.73 | 2.29 | 3.38 | 2.7 | 2.8
4 | c1cnc(N2CCN(Cc3ccc4c(c3)OCO4)CC2)nc1 [Piribedil] | 1.19 | 0.769 | 1.21 | 1.05 | 0.645 | 0.899
5 | CC[N+](C)(C)c1cccc(O)c1 [Edrophonium chloride] | 0.852 | 0.865 | 0.738 | 0.728 | 0.598 | 0.943
6 | O=C(O)CCCc1ccccc1 [Sodium Phenylbutyrate] | 0.697 | 0.666 | 1.02 | 0.829 | 0.249 | 1.01
7 | CC1(C)S[C@@H]2[C@H](NC(=O)Cc3ccccc3)C(=O)N2[C@H]1C(=O)O.CCN(CC)CCOC(=O)c1ccc(N)cc1 [Penicillin G Procaine] | 0.821 | 0.676 | 0.97 | 1.38 | 0.466 | 1.24
8 | Nc1nc(=O)n([C@@H]2CS[C@H](CO)O2)cc1F [Emtricitabine] | 1.06 | 0.783 | 0.954 | 0.924 | 0.432 | 1.08
9 | O=c1ccn([C@@H]2O[C@H](COP(=O)(O)OP(=O)(O)OP(=O)(O)O)[C@@H](O)[C@H]2O)c(=O)[nH]1 [UTP. Trisodium Salt] | 1.15 | 0.718 | 0.761 | 0.666 | 1.23 | 0.979
10 | Cc1ccc(S(=O)(=O)Cc2nc(-c3ccc(C(=O)NCc4cccnc4)cc3)oc2C)cc1 | 3.04 | 2.65 | 2.6 | 1.11 | 1.68 | 2.14
11 | N=C1CCCN1Cc1[nH]c(=O)[nH]c(=O)c1Cl.O=c1[nH]c(=O)n([C@H]2C[C@H](O)[C@@H](CO)O2)cc1C(F)(F)F | 3.51 | 3.48 | 3.37 | 1.25 | 3 | 3.04
12 | Nc1ncnc2c1ncn2[C@@H]1O[C@H](CO)[C@@H](O)[C@H]1O [Adenosine] | 1.13 | 2.77 | 1.12 | 0.92 | 0.753 | 1.22
13 | C[C@H](NC(=O)Cc1cc(F)cc(F)c1)C(=O)N[C@H](C(=O)OC(C)(C)C)c1ccccc1 | 1.92 | 1.48 | 1.11 | 0.913 | 1.57 | 1.26
14 | C=CC(=O)N1CCC([C@@H]2CCNc3c(C(N)=O)c(-c4ccc(Oc5ccccc5)cc4)nn32)CC1 [Zanubrutinib (BGB-3111)] | 1.58 | 1.45 | 2.15 | 1.57 | 0.671 | 1.72
15 | Cc1cc2c(F)c(Oc3ncnn4cc(OC[C@@H](C)OC(=O)[C@H](C)N)c(C)c34)ccc2[nH]1 | 2.11 | 1.25 | 1.14 | 1.57 | 0.818 | 1.35
16 | CC(=O)CC/C=C(\C)CC/C=C(\C)CC/C=C(\C)CCC=C(C)C [Teprenone] | 1.06 | 0.693 | 0.749 | 1.12 | 1.1 | 1.23
17 | C[C@H]1[C@H](C)CC[C@]2(C(=O)O)CC[C@]3(C)C(=CC[C@@H]4[C@@]5(C)C[C@@H](O)[C@H](O)[C@@](C)(CO)[C@@H]5[C@H](O)C[C@]43C)[C@H]12 [Madecassic acid] | 0.661 | 0.291 | 0.775 | 0.741 | 0.461 | 0.968
18 | CN1CC2c3ccccc3Oc3ccc(Cl)cc3C2C1 (centres undefined) [Asenapine maleate] | 1.69 | 0.991 | 2.6 | 1.59 | 1.28 | 1.51
19 | Nc1ccc(S(N)(=O)=O)cc1 [Sulfanilamide] | 0.866 | 0.563 | 0.913 | 0.819 | 0.645 | 1.21
20 | C1=N/C2=N/c3ccc(OCCN4CCCC4)c(c3)COC/C=C/COCc3cccc(c3)C(=C1)N2 [Pacritinib (SB1518)] | 3.54 | 3.52 | 2.51 | 3.49 | 3.79 | 3.42
21 | Nc1nc(N)c(N=O)c(OCC2CCCCC2)n1 | 1.11 | 1.58 | 0.998 | 1.01 | 0.792 | 1.38
22 | Cc1ccc(/C(=C\CN2CCCC2)c2cccc(/C=C/C(=O)O)n2)cc1 [Acrivastine] | 1.08 | 0.966 | 1.03 | 0.976 | 0.729 | 1.02
23 | CN(C)[C@@H]1C(O)=C(C(N)=O)C(=O)[C@@]2(O)C(O)=C3C(=O)c4c(O)ccc(Cl)c4[C@@H](O)[C@H]3C[C@@H]12 [Demeclocycline HCl] | 0.985 | 0.836 | 0.951 | 1.05 | 0.887 | 1.53
24 | CC(=O)OC(C)OC(=O)C(C)c1ccc(-c2ccccc2)c(F)c1 (centres undefined) [Flurbiprofen Axetil] | 1.28 | 0.882 | 0.893 | 1.57 | 1.39 | 1.44
